Source: ChEMBL document CHEMBL2218924, “A broad activity screen in support of a chemogenomic map for kinase signalling research and drug discovery” (Biochem J, 2013)

What was measured:
[1] = target: Serine/threonine-protein kinase PLK3 (Homo sapiens) (UniProt Q9H4B4); details: at 1 µM
[2] = target: Serine/threonine-protein kinase PLK3 (Homo sapiens) (UniProt Q9H4B4); details: at 10 µM
[3] = target: T1, cAMP-dependent protein kinase catalytic subunit PRKX (Homo sapiens) (UniProt P51817); details: at 1 µM
T1 sequence (whole entry): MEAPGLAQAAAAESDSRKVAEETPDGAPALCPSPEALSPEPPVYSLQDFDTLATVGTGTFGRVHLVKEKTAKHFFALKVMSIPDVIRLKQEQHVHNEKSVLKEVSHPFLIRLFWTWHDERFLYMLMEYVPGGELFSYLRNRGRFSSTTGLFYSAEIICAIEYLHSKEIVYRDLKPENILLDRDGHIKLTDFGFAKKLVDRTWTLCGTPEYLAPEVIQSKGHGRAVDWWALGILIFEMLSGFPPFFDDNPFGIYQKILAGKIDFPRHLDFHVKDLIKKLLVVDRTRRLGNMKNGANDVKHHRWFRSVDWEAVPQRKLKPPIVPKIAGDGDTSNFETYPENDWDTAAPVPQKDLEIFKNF

[4] = target: T1, cAMP-dependent protein kinase catalytic subunit PRKX (Homo sapiens); details: at 10 µM
[5] = target: Protein-tyrosine kinase 2-beta (Homo sapiens) (UniProt Q14289); details: at 1 µM
Chain of Protein-tyrosine kinase 2-beta (Homo sapiens) (Q14289 whole entry, looked up): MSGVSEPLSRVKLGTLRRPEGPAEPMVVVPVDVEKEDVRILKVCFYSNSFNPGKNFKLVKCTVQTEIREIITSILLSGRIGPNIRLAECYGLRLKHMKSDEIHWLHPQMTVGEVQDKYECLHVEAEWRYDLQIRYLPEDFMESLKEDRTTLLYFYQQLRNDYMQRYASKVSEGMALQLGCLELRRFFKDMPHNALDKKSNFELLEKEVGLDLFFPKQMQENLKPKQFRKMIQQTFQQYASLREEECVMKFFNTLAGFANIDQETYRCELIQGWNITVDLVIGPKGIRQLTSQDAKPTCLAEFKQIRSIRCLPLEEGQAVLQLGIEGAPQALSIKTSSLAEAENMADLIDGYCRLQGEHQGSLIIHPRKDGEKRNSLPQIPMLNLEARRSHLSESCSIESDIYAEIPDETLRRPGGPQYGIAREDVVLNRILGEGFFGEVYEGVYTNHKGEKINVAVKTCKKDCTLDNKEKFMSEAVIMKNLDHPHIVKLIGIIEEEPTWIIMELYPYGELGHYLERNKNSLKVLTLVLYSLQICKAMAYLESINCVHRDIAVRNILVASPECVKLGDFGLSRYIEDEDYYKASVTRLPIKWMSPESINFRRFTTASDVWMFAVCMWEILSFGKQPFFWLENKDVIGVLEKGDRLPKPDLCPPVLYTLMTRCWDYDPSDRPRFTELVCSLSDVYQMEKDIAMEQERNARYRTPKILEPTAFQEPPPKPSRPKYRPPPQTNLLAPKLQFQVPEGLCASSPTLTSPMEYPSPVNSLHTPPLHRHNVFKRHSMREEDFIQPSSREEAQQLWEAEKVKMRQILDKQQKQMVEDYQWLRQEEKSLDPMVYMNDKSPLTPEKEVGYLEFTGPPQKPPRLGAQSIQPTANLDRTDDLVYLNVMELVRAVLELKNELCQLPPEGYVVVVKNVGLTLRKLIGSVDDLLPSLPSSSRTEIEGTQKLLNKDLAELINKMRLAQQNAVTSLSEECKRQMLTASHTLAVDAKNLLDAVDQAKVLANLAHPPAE

[6] = target: Protein-tyrosine kinase 2-beta (Homo sapiens) (UniProt Q14289); details: at 10 µM
[7] = target: Receptor-interacting serine/threonine-protein kinase 2 (Homo sapiens) (UniProt O43353); details: at 1 µM
Chain of Receptor-interacting serine/threonine-protein kinase 2 (Homo sapiens) (O43353 whole entry): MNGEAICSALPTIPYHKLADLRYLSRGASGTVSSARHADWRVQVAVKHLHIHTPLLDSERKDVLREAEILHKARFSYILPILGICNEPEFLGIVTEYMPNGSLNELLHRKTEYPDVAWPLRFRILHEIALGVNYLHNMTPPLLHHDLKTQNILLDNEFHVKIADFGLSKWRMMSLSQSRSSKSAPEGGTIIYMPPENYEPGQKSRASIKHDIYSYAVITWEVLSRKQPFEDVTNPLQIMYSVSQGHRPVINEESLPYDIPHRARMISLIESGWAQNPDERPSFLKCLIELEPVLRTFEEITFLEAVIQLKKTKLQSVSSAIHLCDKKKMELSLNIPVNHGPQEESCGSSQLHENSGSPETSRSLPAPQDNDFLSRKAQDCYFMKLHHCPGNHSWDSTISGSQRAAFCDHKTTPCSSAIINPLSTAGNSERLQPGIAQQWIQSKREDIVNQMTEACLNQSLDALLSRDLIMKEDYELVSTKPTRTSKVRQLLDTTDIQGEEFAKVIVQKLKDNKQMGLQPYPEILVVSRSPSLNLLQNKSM

[8] = target: Receptor-interacting serine/threonine-protein kinase 2 (Homo sapiens) (UniProt O43353); details: at 10 µM
[9] = target: Rho-associated protein kinase 1 (Homo sapiens) (UniProt Q13464); details: at 1 µM
Chain of Rho-associated protein kinase 1 (Homo sapiens) (Q13464 2-1354 limits assumed): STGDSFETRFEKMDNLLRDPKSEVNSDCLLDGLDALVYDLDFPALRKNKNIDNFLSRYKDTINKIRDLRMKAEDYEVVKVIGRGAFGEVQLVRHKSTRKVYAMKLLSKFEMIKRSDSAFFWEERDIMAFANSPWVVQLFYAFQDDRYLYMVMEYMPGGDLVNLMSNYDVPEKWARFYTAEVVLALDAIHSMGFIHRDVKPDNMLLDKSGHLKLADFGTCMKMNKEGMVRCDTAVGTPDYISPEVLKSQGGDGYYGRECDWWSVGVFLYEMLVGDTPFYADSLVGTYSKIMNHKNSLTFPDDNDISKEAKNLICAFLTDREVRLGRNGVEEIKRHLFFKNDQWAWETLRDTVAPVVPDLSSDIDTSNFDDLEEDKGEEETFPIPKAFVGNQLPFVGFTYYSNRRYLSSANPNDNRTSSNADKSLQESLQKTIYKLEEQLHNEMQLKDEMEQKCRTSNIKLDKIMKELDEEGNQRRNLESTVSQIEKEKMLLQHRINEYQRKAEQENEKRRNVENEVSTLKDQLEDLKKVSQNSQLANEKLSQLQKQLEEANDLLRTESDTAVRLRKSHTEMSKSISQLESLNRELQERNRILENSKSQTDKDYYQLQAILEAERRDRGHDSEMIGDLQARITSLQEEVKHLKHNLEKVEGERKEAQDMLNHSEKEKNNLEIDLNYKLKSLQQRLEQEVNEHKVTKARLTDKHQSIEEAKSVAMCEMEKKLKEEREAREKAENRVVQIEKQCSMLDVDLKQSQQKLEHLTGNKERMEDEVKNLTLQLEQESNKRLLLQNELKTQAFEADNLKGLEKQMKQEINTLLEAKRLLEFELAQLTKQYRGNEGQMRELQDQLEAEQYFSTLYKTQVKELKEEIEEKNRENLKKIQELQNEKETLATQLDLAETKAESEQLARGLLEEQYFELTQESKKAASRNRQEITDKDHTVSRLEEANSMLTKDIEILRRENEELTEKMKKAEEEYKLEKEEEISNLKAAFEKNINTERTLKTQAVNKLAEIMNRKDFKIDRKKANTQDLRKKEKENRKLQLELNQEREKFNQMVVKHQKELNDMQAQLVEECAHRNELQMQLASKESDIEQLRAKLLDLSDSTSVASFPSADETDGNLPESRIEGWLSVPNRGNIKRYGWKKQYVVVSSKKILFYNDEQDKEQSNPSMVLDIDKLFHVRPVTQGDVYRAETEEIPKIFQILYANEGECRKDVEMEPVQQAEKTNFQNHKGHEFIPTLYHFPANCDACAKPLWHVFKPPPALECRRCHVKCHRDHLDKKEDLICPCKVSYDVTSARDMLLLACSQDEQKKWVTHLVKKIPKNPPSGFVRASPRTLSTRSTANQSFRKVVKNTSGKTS

[10] = target: Rho-associated protein kinase 1 (Homo sapiens) (UniProt Q13464); details: at 10 µM

Chain of Serine/threonine-protein kinase PLK3 (Homo sapiens) (Q9H4B4 whole entry, looked up): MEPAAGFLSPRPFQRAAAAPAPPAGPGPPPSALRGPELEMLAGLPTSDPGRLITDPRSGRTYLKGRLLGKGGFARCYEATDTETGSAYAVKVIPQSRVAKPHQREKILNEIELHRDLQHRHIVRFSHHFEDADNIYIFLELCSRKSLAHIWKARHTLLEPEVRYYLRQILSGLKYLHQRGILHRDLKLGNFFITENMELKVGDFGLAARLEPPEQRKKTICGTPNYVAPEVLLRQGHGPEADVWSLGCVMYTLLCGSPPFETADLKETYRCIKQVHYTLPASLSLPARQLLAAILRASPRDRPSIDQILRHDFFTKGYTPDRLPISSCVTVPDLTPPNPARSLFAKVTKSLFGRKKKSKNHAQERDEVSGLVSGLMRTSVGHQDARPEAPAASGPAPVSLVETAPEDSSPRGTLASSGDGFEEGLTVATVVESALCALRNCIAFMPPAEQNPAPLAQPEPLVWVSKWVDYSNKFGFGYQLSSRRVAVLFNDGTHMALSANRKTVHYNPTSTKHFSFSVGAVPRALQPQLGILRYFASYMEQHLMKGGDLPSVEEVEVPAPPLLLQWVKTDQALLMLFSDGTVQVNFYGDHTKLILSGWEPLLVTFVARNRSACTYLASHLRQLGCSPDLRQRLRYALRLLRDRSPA

Compound	residual activity [1]	residual activity [2] [%]	residual activity [3] [%]	residual activity [4] [%]	residual activity [5] [%]	residual activity [6] [%]	residual activity [7] [%]	residual activity [8] [%]	residual activity [9] [%]	residual activity [10] [%]
NC(=O)c1ccc2[nH]c(-c3ccc(Oc4ccc(Cl)cc4)cc3)nc2c1	97% (inactive)	91	72	112	100	86	82	66	123	118
CC(C)n1cnc2c(NCc3ccccc3)nc(NCCCO)nc21	98% (inactive)	95	130	88	102	83	69	51	109	100
CN(C)c1ccc(/C=C2\C(=O)Nc3ccccc32)cc1	94% (inactive)	88	92	66	103	47	103	83	132	123
Cn1cnc2cc3c(Nc4cccc(Br)c4)ncnc3cc21	95% (inactive)	92	108	110	119	77	26	20	104	110
Nc1nc(Nc2ccc(S(N)(=O)=O)cc2)nn1C(=S)Nc1c(F)cccc1F	90% (inactive)	91	44	7	4	1	16	29	6	1
CCOc1cc2ncnc(Nc3cccc(Br)c3)c2cc1OCC	87% (inactive)	100	98	78	110	58	24	12	94	95
CCC(=O)Nc1ccc2ncnc(Nc3cccc(Br)c3)c2c1	89% (inactive)	86	89	94	126	95	50	32	115	120
COc1cc2ncnc(N3CCN(C(=O)Nc4ccc(Oc5ccccc5)cc4)CC3)c2cc1OC	90% (inactive)	92	77	113	122	104	84	70	124	
CO[C@H]1[C@@H](OC)C[C@H](C)[C@@H](OC)C2=CC(=O)C=C(NC(=O)/C(C)=C/C=C/[C@H](OC)[C@@H](OC(N)=O)/C(C)=C/[C@@H]1C)C2=O	99% (inactive)	104	80	72	124	100	93	96	121	
N#C/C(=C(\N)Sc1ccc(N)cc1)c1ccccc1C(F)(F)F	101% (inactive)	90	95	109	100	97	93	98	110	103
N#CCCc1ccc2c(c1)-c1[nH]c3ccc([N+](=O)[O-])cc3c1CC(=O)N2	100% (inactive)	82	72	25	19	9	18	10	52	24
COc1ccc(S(=O)(=O)N(CCO)c2ccccc2CN(C)C/C=C/c2ccc(Cl)cc2)cc1	87% (inactive)	96	88	51	109	96	92	91	134	124
O=C1NC(=O)/C(=C/c2ccc3c(c2)OC(F)(F)O3)S1	94% (inactive)	96	88	77	135	101	99	83	95	116
Nc1ccc2ncnc(NCCc3ccc(Oc4ccccc4)cc3)c2c1	102% (inactive)	96	109	58	88	72	102	88	106	100
O=C1c2ccccc2-[n+]2ccc3c([nH]c4ccccc43)c21	98% (inactive)	91	92	53	101	97	90	88	126	115
O=Nc1c(-c2c(O)[nH]c3ccccc23)[nH]c2ccccc12	96% (inactive)	91	48	33	14	2	60	27	108	92
CO[C@H]1C[C@@H]2CC[C@@H](C)[C@@](O)(O2)C(=O)C(=O)N2CCCC[C@H]2C(=O)O[C@H]([C@H](C)C[C@@H]2CC[C@@H](O)[C@H](OC)C2)CC(=O)[C@H](C)/C=C(\C)[C@@H](O)[C@@H](OC)C(=O)[C@H](C)C[C@H](C)/C=C/C=C/C=C/1C	93% (inactive)	94	98	94	119	99	84	84	127	140

Compound	residual activity [1]	residual activity [2] [%]	residual activity [3] [%]	residual activity [4] [%]	residual activity [5] [%]	residual activity [6] [%]	residual activity [7] [%]	residual activity [8] [%]	residual activity [9] [%]	residual activity [10] [%]
O=C1Nc2cc(Br)ccc2/C1=C1/Nc2ccccc2/C1=N\O	100% (inactive)	91	73	36	10	3	78	85	113	102
CCN(CC)CCCCN1c2ccccc2Oc2ccc(Cl)cc21	101% (inactive)	99	109	101	131	115	105	85	113	121
COc1cc2ncnc(Nc3ccc(Oc4ccccc4)cc3)c2cc1OC	87% (inactive)	95	92	132	96	69	28	19	115	126
O=C(Nc1cccc(Nc2cc(Nc3cccc(C(F)(F)F)c3)ncn2)c1)C1CC1	97% (inactive)	90	102	100	104	63	53	41	101	99
CN(C)CCCn1cc(C2=C(c3c[nH]c4ccccc34)C(=O)NC2=O)c2ccccc21	101% (inactive)	104	103	38	115	42	90	77	83	89
Cc1cc2ncc(-c3ccccc3)nc2cc1C	87% (inactive)	92	108	97	126	101	108	82		
COc1ccc(OC)c2c(=S)c3ccccc3[nH]c12	99% (inactive)	95	83	83	79	105	85	80	122	102
Cc1ccc(S(=O)(=O)/C=C/C#N)cc1	103% (inactive)	97	91	101	102	104	88	88	119	106
O=c1cc(-c2cccc3c2Sc2ccccc2S3)oc(N2CCOCC2)c1	107% (inactive)	95	95	72	91	112	94	96	102	96
O=c1c2ccccc2[nH]c(=S)n1CCN1CCC(=C(c2ccc(F)cc2)c2ccc(F)cc2)CC1	98% (inactive)	89	87	52	136	91	100	101	114	127
Nc1n[nH]c2nnc(-c3c(-c4ccccc4)nn4ccccc34)cc12	97% (inactive)	99	92	74	95	72	88	78	106	105
Cc1nc2cc3nc(-c4cccs4)cnc3cc2n1C	101% (inactive)	105	108	101	123	87	84	49	102	107
Cc1nc(-c2ccccc2)c(-c2ccncc2)o1	106% (inactive)	96	86	85	91	79	58	25	124	108
CO[C@@H]1[C@H](N(C)C(=O)c2ccccc2)C[C@H]2O[C@]1(C)n1c3ccccc3c3c4c(c5c6ccccc6n2c5c31)C(=O)NC4	95% (inactive)	92	24	12	16	10	88	70	110	115
COc1ccc(C(=O)Nc2sc3c(c2C(N)=O)CCCC3)cc1OC	90% (inactive)	91	80	95	121	89	79	71	101	119
Cc1cncc2cccc(S(=O)(=O)N3CCCN(C(=O)CN)C[C@H]3C)c12	98% (inactive)	92	57	13	122	55	95	76	34	14
